In PubChem BioAssay AID651823 (Broad Institute, 2012) one finds max delta Tm data, which are given here for 18 compounds.

Some of the results follow. Values without a mark were called inactive. Calls of active or inactive are those of the source. Rule as the data show it: active = max delta Tm above about 0.48 degrees C; inactive = the rest.

Sequence of Kelch-like ECH-associated protein 1 (Homo sapiens) (Q14145 whole entry, looked up, the tested form may be a part): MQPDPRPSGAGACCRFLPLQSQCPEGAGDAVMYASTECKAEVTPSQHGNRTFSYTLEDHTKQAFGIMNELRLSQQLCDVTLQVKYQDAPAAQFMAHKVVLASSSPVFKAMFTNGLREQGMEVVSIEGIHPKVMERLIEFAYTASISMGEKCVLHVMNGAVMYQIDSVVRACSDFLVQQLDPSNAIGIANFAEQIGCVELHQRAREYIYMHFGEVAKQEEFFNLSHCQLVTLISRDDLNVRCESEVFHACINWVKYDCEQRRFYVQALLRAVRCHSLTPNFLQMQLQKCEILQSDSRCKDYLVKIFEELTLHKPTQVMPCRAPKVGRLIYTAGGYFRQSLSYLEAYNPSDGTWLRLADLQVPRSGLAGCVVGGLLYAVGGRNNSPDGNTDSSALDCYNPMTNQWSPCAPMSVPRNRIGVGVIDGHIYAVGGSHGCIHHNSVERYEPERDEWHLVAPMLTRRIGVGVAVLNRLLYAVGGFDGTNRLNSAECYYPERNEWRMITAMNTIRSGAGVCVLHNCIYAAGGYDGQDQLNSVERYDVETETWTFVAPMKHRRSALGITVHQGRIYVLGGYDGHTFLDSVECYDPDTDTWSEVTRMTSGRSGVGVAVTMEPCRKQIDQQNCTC

This assay addresses Kelch-like ECH-associated protein 1 (Homo sapiens) (UniProt Q14145). Kind of assay: Keap1 Kelch domain binders by thermal stabilisation, dose response, biophysical, thermal shift, RT-PCR instrument, cherry-pick (AID 651823). To be noted: active compounds read high; at 50 µM unless noted.
With `COc1ccc(C2c3ccc(O)cc3Oc3ncn(CCCO)c(=N)c32)cc1OC` (stereo not drawn), the max delta Tm is -0.15 °C [at 6 µM].
Consider `CCCC1OC23CCCCC2C(C#N)(C#N)C1(C#N)C(=N)O3` (stereo not drawn), for which the max delta Tm is -0.1 °C [at 0.38 µM].
Consider `COC(=O)C[n+]1cccc2ccccc21`, for which the max delta Tm is -0.13 °C.
Take `COc1cc(OC)c(S(=O)(=O)Nc2ccccc2C(=O)O)cc1S(=O)(=O)Nc1ccccc1C(=O)O`: the max delta Tm is 0.77 °C (active).
Next, `O=C(NCCOCc1ccc(Cl)cc1)c1ncn[nH]1`: -0.19 °C; `CC1(C)CC(=O)C(N=Nc2c(F)cccc2F)=C(O)C1`: -0.12 °C [at 6 µM]; `Nc1ccc2nc3c(=O)[nH]c(=S)[nH]c3nc2c1`: 0.14 °C.
Next, `CCN1/C(=C\c2ccc3ccccc3[n+]2CC)Sc2cc(C)ccc21`: -0.01 °C [at 26 µM]; `CCCC(=O)Nc1ccc(C(=O)NCCCn2ccnc2)cc1`: -0.11 °C; `Cc1cccc(NS(=O)(=O)c2ccc(C)c(C(=O)NCC(c3ccccc3)N(C)C)c2)c1` (stereo not drawn): -0.11 °C [at 0.8 µM].
For `CN1C(=O)c2cccc3c(N)ccc(c23)C1=O` the value was 0 °C [at 26 µM]; for `CCCN(CCC)C(=O)C1c2ccccc2Oc2ccccc21`, -0.08 °C [at 0.38 µM].
For `O=C(CCc1ccccc1)NNc1ccc(F)cc1`, the max delta Tm is -0.17 °C [at 0.8 µM].
For `O=C(Nc1ccccn1)C1CCN(S(=O)(=O)c2ccc3c(c2)OCCO3)CC1` the value was -0.17 °C [at 0.38 µM]; for `O=C1CC(Cc2ccc(Cl)cc2)C(=O)N1c1cc(Cl)ccn1` (stereo not drawn), -0.06 °C [at 0.38 µM].
Turning to `O=C(O)CC(Cn1cnnn1)c1ccccc1` (stereo not drawn), the max delta Tm is -0.14 °C [at 3 µM].
For `CN(CCOc1ccc(CC2SC(=O)NC2=O)cc1)c1ccccn1` (stereo not drawn) the value was -0.09 °C [at 0.8 µM]; for `COc1ccc(Nc2nc(-c3cccnc3)nc3ccccc23)cn1`, -0.21 °C [at 1.6 µM].
